PubChem BioAssay AID1159580 (chemical genetic matrix, 2015)
The campaign covered roughly 5,500 compounds. About 2,000 (36%) were called active. Roughly 18% stayed inconclusive and do not appear here. Rule as the data show it: active = normalized growth mostly below about 0.91 (no sharp cut-off); inconclusive = no clear call, values can overlap the other calls; inactive = mostly above about 0.92. The list shows a part of the results.

Experiment: chemical genetic growth profiling, strain panel (AID 1159580);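 also: tested at 20 µM; growth read once vehicle control cultures reached saturation at 30 °C; 1 = growth at the plate median or of vehicle wells; lower values mean less growth of the strain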
Settings: S. cerevisiae deletion strains, growth OD

Measured: normalized growth

COc1ccc2c(c1OC)C(=O)O[C@H]2[C@@H]1c2cc3c(cc2CCN1C)OCO3
inactive: locus YAL013W, strain DEP1, hits give low values 1.01 | locus YAL040C, strain CLN3, hits give low values 0.973 | locus YCL061C, strain MRC1 (second series), hits give low values 1.01 | locus YDR363W, strain ESC2, hits give low values 1.02 | locus YER002W, strain NOP16, hits give low values 1.03 | locus YMR263W, strain SAP30, hits give low values 1 | locus YNL197C, strain WHI3, hits give low values 1.01 | locus YNL224C, strain SQS1, hits give low values 0.996 | locus YNL322C, strain KRE1, hits give low values 1.02 | locus YOR083W, strain WHI5 (second series), hits give low values 1.07 | locus YPL055C, strain LGE1, hits give low values 1.01
active: locus YGR078C, strain PAC10, hits give low values 0.428
